The values below come from PubChem BioAssay (Tox21).

Records with an inconclusive call do not appear. Unmarked numbers belong to inactive results. Calls of active or inactive are those of the source. The call rests on the fitted dose curve; in most records, active means well fitted activation curve with a large enough effect in the repeat runs; inconclusive means weak or mixed curves; inactive means flat fitted curve, though single readings scatter.
On the % scale 0 is the no-effect control and ±100 the full control effect; potency means the concentration at half of the fitted maximal effect.

The test is described as follows: A CellTox Green Cytotoxicity Assay to monitor cytotoxicity in HEK293 cells - 8 hour (AID 1224884). Further: nearly all actives have a fitted effect of over 35% in size. The note with it: CellTox Green fluorescence; series mostly up to 76.8 µM; cytotoxicity increase: at the top concentration. The source says:
National Center for Advancing Translational Sciences [NCATS]
NIH Chemical Genomics Center [NCGC]
U.S. Environmental Protection Agency [EPA]
National Institutes of Environmental Health Sciences [NIEHS]
National Toxicology Program [NTP]
Cell-based models are critical for drug discovery. Determining the natural cytotoxic effects resulting from test compounds is an essential research activity. A CellTox Green Cytotoxicity Assay to monitor cytotoxicity in real time of continues cell culture during 40 hours of the compound treatment was used to screen Tox21 10K library compounds in Hek293 cells. CellTox Green Cytotoxicity Assay is a nonlytic, homogeneous, biofluorescent method to measure cytotoxicity in cell culture after experimental manipulation. The assay system uses a proprietary asymmetric cyanine dye that is excluded from viable cells but preferentially stains the dead cell's DNA. […] Viable cells produce no appreciable increases in fluorescence. Therefore, the fluorescence signal produced by the binding interaction with dead cell DNA is proportional to cytotoxicity.
The mixture of Hek293 cell suspension and reagents were dispensed at 600cells/6 ul/well in 1536-well tissue culture treated black solid bottom plates using a Multidrop dispenser. After the assay plates were incubated at a 37 C/5% CO2 incubator for 5 hours, 23 nL of compounds dissolved in DMSO, positive and negative controls was transferred to the assay plate by a pintool work station. The plates were incubated at 37 C for 40 hours. The fluorescence intensity were measured at 0h, 8h, 16h, 24h, 32h and 40h time points using ViewLux plate reader during compound treatment.
With `CN1CCN(C2=Nc3ccccc3Oc3ccc(Cl)cc32)CC1`, the “cytotoxicity increase” value is 0.607% [at 35.3 µM].

Regarding `COc1cc(C)ccc1C(C)C`, the “cytotoxicity increase” value was 2.46%.

Take `CC(CNC1CCCCC1)OC(=O)c1ccccc1` (stereo not given): the “cytotoxicity increase” value was -18.8% [at 35.3 µM].

For the compound `Cc1nc(-c2ccccn2)ncc1C(=O)Nn1cc(C)c2cc(F)ccc21`, the “cytotoxicity increase” value is -1.31%.

Turning to `CCCCCCCCCCCCOCCOS(=O)(=O)O`, the Potency was 19.5 µM (active).

Regarding `FC(F)(F)C(Cl)(Cl)Cl`, the “cytotoxicity increase” value is -14.1%.

For the compound `CCc1nnc(NS(=O)(=O)c2ccc(N)cc2)s1`, the “cytotoxicity increase” value is -2.57% [at 35.3 µM].

With `CCCNC(C)(C)COC(=O)c1ccccc1`, the “cytotoxicity increase” value was 5.26% [at 35.3 µM].

For `COC(=O)c1ccc(OC)cc1`, the “cytotoxicity increase” value is 8.65%.

Consider `CCCCCCCCCCCCCCCCOP(=O)([O-])OCC[N+](C)(C)C`, for which the “cytotoxicity increase” value was 16.2% [at 35.3 µM].

In the case of `C=C(C)C(=O)OCCOP(=O)(O)O`, the “cytotoxicity increase” value was -7.85%.

On to `Cc1ccc([N+](=O)[O-])c(N)c1`, for which the “cytotoxicity increase” value was -4.78%.

In the case of `COc1cc2c(cc1N)oc1ccccc12`, the “cytotoxicity increase” value was -3.6%.

In the case of `CN1CCN(N)CC1`, the “cytotoxicity increase” value is 0.667% [at 35.3 µM].

`Cc1ccc(C)c(N)c1`: the “cytotoxicity increase” value is 0.265%.

Take `Oc1ccccc1C=NCc1ccccc1`: the “cytotoxicity increase” value is 0.25% [at 35.3 µM].

Regarding `CCCCCCCCCC/C=C/C#N`, the “cytotoxicity increase” value was -2.13%.

As for `O=S(=O)(O)C(F)(F)F`, the “cytotoxicity increase” value was 10.7%.

As for `FC(F)(F)c1ccccc1`, the “cytotoxicity increase” value is -9.5%.

`CO[C@@]1(NC(=O)CSCC#N)C(=O)N2C(C(=O)O)=C(CSc3nnnn3C)CS[C@@H]21`: the “cytotoxicity increase” value was -8.97% [at 35.3 µM].

As to `FC(F)(F)C(F)(F)C(F)(F)C(F)(F)C(F)(F)C(F)(F)C(F)(F)C(F)(F)Br`, the “cytotoxicity increase” value was -11.3% [at 35.3 µM].

In the case of `O=C(Cl)c1cccc([N+](=O)[O-])c1`, the “cytotoxicity increase” value is -0.0705%.

As for `O=C(O)CN(CCN(CC(=O)O)CC(=O)O)CCN(CC(=O)O)CC(=O)O`, the cytotoxicity increase is 18.1% [at 15.8 µM].

For the compound `CC(=O)Nc1ccc(C)c(Cl)c1`, the “cytotoxicity increase” value was 3.37%.

In the case of `C1CCOC1`, the “cytotoxicity increase” value is -7.55%.

On to `O=C1CCC(C2CCCCC2)CC1`, for which the Potency was 43.6 µM (active).

As for `CC(=O)N[C@@H](CC(C)C)C(=O)O`, the “cytotoxicity increase” value is 3.65% [at 35.3 µM].

Regarding `N#CSCC(=O)O`, the “cytotoxicity increase” value is -9.82% [at 35.3 µM].

In the case of `NCCC(O)(P(=O)(O)O)P(=O)(O)O`, the “cytotoxicity increase” value is 5.96% [at 35.3 µM].

As to `OCCN(CCO)c1ccccc1`, the “cytotoxicity increase” value is -0.263%.

For the compound `CO[Si](C)(C)OC`, the “cytotoxicity increase” value was -6.65%.

As to `Nc1ccc(Oc2ccc(N)c(N)c2)cc1`, the “cytotoxicity increase” value is -3.03%.

Consider `Nc1ccc2ccccc2c1S(=O)(=O)O`, for which the “cytotoxicity increase” value was 5.26%.

Turning to `CC(C)(C)c1ccc(OC(=O)c2ccccc2O)cc1`, the “cytotoxicity increase” value was 12.1%.

Consider `O=C1CCCCC1C1CCCCC1` (stereo not given), for which the “cytotoxicity increase” value is -4.97%.

In the case of `COc1ccc2nc(NC(=O)Nc3ccccc3)sc2c1`, the “cytotoxicity increase” value is 30.2% [at 35.3 µM].

Consider `CCCCNc1ccc(C(=O)OCCN(CC)CC)cc1`, for which the “cytotoxicity increase” value is -16.4% [at 35.3 µM].

With `CCN[C@H]1CN(CCCOC)S(=O)(=O)c2sc(S(N)(=O)=O)cc21`, the “cytotoxicity increase” value was 1.27% [at 35.3 µM].

On to `CC(=O)N(CC(O)CN(C(C)=O)c1c(I)c(C(=O)NCC(O)CO)c(I)c(C(=O)NCC(O)CO)c1I)c1c(I)c(C(=O)NCC(O)CO)c(I)c(C(=O)NCC(O)CO)c1I` (stereo not given), for which the “cytotoxicity increase” value was -12.6% [at 35.3 µM].

In the case of `CCCN(CCC)C(=O)C(CCC(=O)O)NC(=O)c1ccccc1` (stereo not given), the “cytotoxicity increase” value is -12.7% [at 35.3 µM].
